Source: PubChem (several laboratories)
SKKanGAS inh: inhibitors of SKKanGAS S. pyogenes growth in kanamycin (SK-promoter or general growth effect); BacTiter-Glo, 6 h; inhibition, % at 7.5 µM; actives 1.3% (n = 300,000);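 active means mean replicate score, as percent of positive control median, at least 50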;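 further: strain carries kanamycin resistance gene driven by streptokinase promoter and grows in 40 µg/ml kanamycin; loss of luminescence reflects streptokinase promoter inhibition or plain growth inhibition; 0% = median of DMSO wells and 100% = positive control at its reference dose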
tim23-1 inh: tim23-1 yeast growth inhibition; inhibition, % at 20 µM; actives 1.3% (n = 330,000); S. cerevisiae tim23-1 growth, BacTiter-Glo luminescence, 24 h;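 active means growth inhibition of the mutant yeast at or above 50%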;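 further: temperature-sensitive mutant grown at 25 °C; plate controls were DMSO-treated mutant yeast for no effect and medium wells lacking yeast for full effect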
tim10-1 inh: tim10-1 yeast growth inhibition. S. cerevisiae tim10-1 ts strain growth, BacTiter-Glo, 24 h. inhibition, % at 20 µM. actives 2.2% (n = 330,000);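 active means inhibition of at least 40%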;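 further: mutant grown at 25 °C; 0% = DMSO wells with yeast and 100% = wells holding no yeast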
TIM10 inh: inhibits growth of TIM10 yeast strain. S. cerevisiae TIM10 strain growth, BacTiter-Glo luminescence, 24 h. inhibition, % at 10 µM. actives 1.4% (n = 330,000). AID 463195;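 active means inhibition of 40% or more at the single tested concentration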;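 further: wild-type TIM10 isogenic control strain grown at permissive 25 °C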
PfHsp90 yeast 2: reduces growth (ATP signal) of yeast expressing P. falciparum Hsp90; S. cerevisiae expressing PfHsp90, BacTiter-Glo ATP, 48 h; yeast lacking PDR1 and PDR3 efflux regulators; inhibition, % at 9.4 µM; actives 0.32% (n = 310,000);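 active means every replicate shows inhibition above about 80%, whatever the replicate mean, limit read from the data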;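 further: 0% = DMSO neutral controls and 100% = 20 µM radicicol positive controls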
ATG4B inh: blocks human ATG4B protease cleavage of LC3 substrate | Q9Y4P1 | ATG4B cleavage of LC3-PLA2, NBD-HPC fluorescence, 1 h | inhibition, % at 8.33 µM | actives 0.51% (n = 340,000) | AID 504462; in the data active means inhibition above about 40%
Target sequence (Q9Y4P1 whole entry, looked up): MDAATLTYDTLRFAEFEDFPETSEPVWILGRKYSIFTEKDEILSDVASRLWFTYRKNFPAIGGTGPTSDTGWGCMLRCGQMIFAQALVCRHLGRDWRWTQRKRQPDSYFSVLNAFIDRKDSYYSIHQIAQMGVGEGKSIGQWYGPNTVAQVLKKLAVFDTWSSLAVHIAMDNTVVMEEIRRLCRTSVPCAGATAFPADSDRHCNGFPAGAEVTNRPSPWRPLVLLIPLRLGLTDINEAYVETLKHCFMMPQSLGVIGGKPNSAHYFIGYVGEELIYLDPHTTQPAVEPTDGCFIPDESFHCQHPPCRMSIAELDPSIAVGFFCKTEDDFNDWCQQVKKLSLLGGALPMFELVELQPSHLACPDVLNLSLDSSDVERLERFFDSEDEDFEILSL
tim10 confirm: TIM10 yeast growth inhibition, confirmed | shares compounds with TIM10 inh | S. cerevisiae tim10 strain growth, BacTiter-Glo luminescence, 24 h | inhibition, % at 10 µM | actives 63% (n = 4,600);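 active means inhibition of yeast growth at or above a set limit in either of two replicates at 10 µM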;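 further: this counterscreen used the strain with wild-type TIM10; 0% = yeast with DMSO and 100% = medium wells lacking yeast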
* hit, by the source's call. Only some compounds are listed: those with a hit (about 4.7% of all), similar ones and a draw of the others.

For O=C(/C=C/c1ccccc1Cl)NCCc1ccccc1 the results were SKKanGAS inh -3, tim23-1 inh 39, tim10-1 inh 3, TIM10 inh 49*, PfHsp90 yeast 2 -8, ATG4B inh 7 and tim10 confirm 46*.
CC(C)/C(=N\NC(=O)Nc1ccccc1)c1ccccc1 was read as SKKanGAS inh 8, tim23-1 inh 27, tim10-1 inh 31, TIM10 inh 7, PfHsp90 yeast 2 -4 and ATG4B inh 7.
`O=C(Cn1cc2c(n1)CCCC2)NCCCN1CCN(c2ccccc2F)CC1` gave SKKanGAS inh 0, tim23-1 inh 3, tim10-1 inh -4, TIM10 inh 3, PfHsp90 yeast 2 2 and ATG4B inh 5.
Screening Clc1ccc(-c2noc(CN(Cc3ccccn3)CC3CCCO3)n2)cc1 (stereo unspecified) returned SKKanGAS inh 24, tim23-1 inh 22, tim10-1 inh 20, TIM10 inh 31, PfHsp90 yeast 2 28 and ATG4B inh 5.
CCOc1ccc(-c2c(C(=O)N/N=C/c3ccc(Cl)cc3)nnn2-c2nonc2N)cc1 was read as SKKanGAS inh 13, tim23-1 inh 2, tim10-1 inh 5, TIM10 inh -9, PfHsp90 yeast 2 33 and ATG4B inh -8.
For Cc1ccc(NC(=O)COC(=O)c2ccc3c(c2)C(=O)N(CCc2ccccc2)C3=O)c(C)c1 the results were SKKanGAS inh -4, tim23-1 inh -27, tim10-1 inh 1, TIM10 inh 41*, PfHsp90 yeast 2 -43, ATG4B inh 5 and tim10 confirm -18.
For COc1ccc(C2=NN(C(N)=S)C(c3ccccc3)C2)cc1 (stereo unspecified) the results were SKKanGAS inh 6, tim23-1 inh 33, tim10-1 inh 31, TIM10 inh 41*, PfHsp90 yeast 2 9, ATG4B inh -4 and tim10 confirm 26.
For COc1ccc(-c2cc(C(F)F)n3ncc(C(=O)N4CCCCC4)c3n2)cc1 the results were SKKanGAS inh 12, tim23-1 inh 31, tim10-1 inh 8, TIM10 inh 13, PfHsp90 yeast 2 -11 and ATG4B inh -23.
Screening Cc1cc(Cl)ccc1OCC(=O)Nc1nc(-c2cccnc2)cs1 returned SKKanGAS inh -5, tim23-1 inh -10, tim10-1 inh -8, TIM10 inh -4, PfHsp90 yeast 2 -35 and ATG4B inh -2.
`C=CCN1C(=O)C(Cc2ccc(Br)cc2)S/C1=N\N=C\c1ccco1` (stereo unspecified) gave SKKanGAS inh 3, tim23-1 inh 8, tim10-1 inh 24, TIM10 inh 4, PfHsp90 yeast 2 -23 and ATG4B inh 0.
For O=C(Oc1ccc(=O)n(-c2ccccc2)n1)c1ccc(F)cc1 the results were SKKanGAS inh 17, tim23-1 inh 12, tim10-1 inh 10, TIM10 inh 21, PfHsp90 yeast 2 14 and ATG4B inh 6.
`COc1cccc(C(=O)N/N=C(/c2ccccc2)c2ccccn2)c1` gave SKKanGAS inh 56*, tim23-1 inh 35, tim10-1 inh 35, TIM10 inh 40*, PfHsp90 yeast 2 7, ATG4B inh -11 and tim10 confirm 5.
Cc1c(C#N)c(N=CN(C)C)c(C(=O)c2ccccc2)n1-c1ccc(Br)cc1 was read as SKKanGAS inh -10, tim23-1 inh 39, tim10-1 inh 10, TIM10 inh 23, PfHsp90 yeast 2 12 and ATG4B inh -2.
Screening Cc1nc2ccc(NC(=O)c3cccs3)cc2s1 returned SKKanGAS inh 27, tim23-1 inh 48, tim10-1 inh 18, TIM10 inh 46*, PfHsp90 yeast 2 15, ATG4B inh -5 and tim10 confirm 27.
Screening COC(=O)CSc1nc(N2CCOCC2)c2c(c1C#N)CC(C)(C)OC2 returned SKKanGAS inh -1, tim23-1 inh 13, tim10-1 inh 25, TIM10 inh -13, PfHsp90 yeast 2 -24 and ATG4B inh 20.
CCOC(=O)N1CCN(C(=O)c2ccc3c(c2)sc2nc(-c4ccc(OC)cc4)cn23)CC1 was read as SKKanGAS inh 45, tim23-1 inh 16, tim10-1 inh 18, TIM10 inh 50*, PfHsp90 yeast 2 -18, ATG4B inh -20 and tim10 confirm 44*.
CC(=O)c1ccc(NC(=O)COC(=O)CC2CC3CCC2C3)cc1 (stereo unspecified) was read as tim23-1 inh 39, tim10-1 inh -2, TIM10 inh 10, PfHsp90 yeast 2 -15 and ATG4B inh -2.
For O=C(c1ccc(S(=O)(=O)N2CCOCC2)cc1)N1CCOCC1 the results were SKKanGAS inh 5, tim23-1 inh -3, tim10-1 inh -7, TIM10 inh 11, PfHsp90 yeast 2 2 and ATG4B inh 3.
CCc1nc2c(cnn2-c2ccc(Cl)cc2)c(=O)n1-c1ccc(OC)cc1 was read as SKKanGAS inh 52*, tim23-1 inh 6, tim10-1 inh 6, TIM10 inh 42*, PfHsp90 yeast 2 -3, ATG4B inh -23 and tim10 confirm 16.
`O=C(Nc1ccc(S(=O)(=O)N2CCc3ccccc32)cc1)C(F)(F)F` gave SKKanGAS inh -2, tim23-1 inh 11, tim10-1 inh 3, TIM10 inh 14, PfHsp90 yeast 2 30 and ATG4B inh -1.
Screening Cc1ccc(-c2n[nH]c(=S)n2/N=C/c2cccs2)cc1 returned SKKanGAS inh 36, tim23-1 inh 42, tim10-1 inh 30, TIM10 inh 52*, PfHsp90 yeast 2 -42, ATG4B inh -6 and tim10 confirm -22.
`COc1cccc2cc(-c3n[nH]c(=S)n3C)oc12` gave SKKanGAS inh -6, tim23-1 inh 28, tim10-1 inh 38, TIM10 inh 42*, PfHsp90 yeast 2 -1, ATG4B inh -4 and tim10 confirm 20.
`S=C(NCCc1ccccc1)Nc1ccccc1Cl` gave SKKanGAS inh -6, tim23-1 inh 41, tim10-1 inh 26, TIM10 inh 2, PfHsp90 yeast 2 8 and ATG4B inh 8.
CC(C)CCn1c(N2CCN(c3cccc(Cl)c3)CC2)nc2c1c(=O)[nH]c(=O)n2C was read as SKKanGAS inh 45, tim23-1 inh 21, tim10-1 inh 27, TIM10 inh 41*, PfHsp90 yeast 2 -18, ATG4B inh -10 and tim10 confirm -8.
For COCCN(Cc1ccccc1)C(=S)Nc1ccc(Cl)cc1 the results were SKKanGAS inh 7, tim23-1 inh 38, tim10-1 inh 28, TIM10 inh 41*, PfHsp90 yeast 2 1, ATG4B inh -2 and tim10 confirm 40*.
For Cc1ccccc1CS(=O)(=O)Cc1ccc(C(=O)NCCCN2CC(C)CC(C)C2)o1 (stereo unspecified) the results were SKKanGAS inh -1, tim23-1 inh 0, tim10-1 inh -8, TIM10 inh 95*, PfHsp90 yeast 2 16, ATG4B inh -11 and tim10 confirm -3.
`CO/N=C(\c1nonc1N)N1CCN(c2ccc(Cl)cc2[N+](=O)[O-])CC1` gave SKKanGAS inh 1, tim23-1 inh 36, tim10-1 inh 27, TIM10 inh 43*, ATG4B inh 2 and tim10 confirm 31*.
